HT1080 IDH1KD tx = qHTS for induction of synthetic lethality in tumor cells producing 2HG: qHTS for the HT-1080-IDH1KD cell line | 360,000 compounds, 2% hits | HT-1080 IDH1 knockdown viability, ATP luminescence, 48 h | Potency, µM (top dose mostly 46.1 µM), for the others: at the highest dose activity, negative = toxicity, hits mostly cytotoxic;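 note: potency is the fitted concentration of half-maximal effect; 0% = DMSO wells and -100% = cell-free medium wells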
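Knockdown cells (IDH1KD HT-1080) received compounds 2 h after plating at 750 cells/well and were kept 48 h at 37 °C in 5% FBS RPMI. A CellTiter-Glo luminescence read gave % activity for curve fitting.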
TGFb SMAD3 inh = qHTS for Inhibitors of TGF-b | HepG2 CAGA-GFP TGF-b/SMAD3 reporter, GFP fluorescence, 18 h; TGF-beta stimulated, 500 pg/mL final | Potency, µM (top dose mostly 46.1 µM), inactives show top-dose activity, negative = inhibition, usual class: inhibitors | 410,000 compounds, 1.2% hits | AID 588855, 2011; note: potency is the fitted concentration of half-maximal effect; % is set by controls: 0 for no effect and ±100 for the full control effect; nearly all actives have a fitted effect of over 65% in size
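TGF-beta reporter screen: HEPG2 CAGA-GFP, 1% FBS, 500 pg/mL TGF-beta final, 18 h; per-cell GFP summed per well; curves fitted and categorized by class.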
IL1B secr inh = qHTS for Inhibitors of Inflammasome Signaling: IL-1-beta AlphaLISA Primary Screen; THP-1 LPS/ATP IL-1B secretion, AlphaLISA, 16 h; active compounds read low; AID 743279, 2014; 360,000 compounds, 4.7% hits; activity change, % at 57.5 µM; in the data active = activity change below about -50%; inconclusive = mostly about -30% to -49%; note: % is set by controls: 0 for no effect and ±100 for the full control effect
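Secreted IL-1B measured by AlphaLISA bead assay after 16 h compound exposure of THP-1 cells; compounds (final up to 57.5 uM) added 1 h before LPS (250 ng/mL) and ATP (1.25 mM) stimulation; lower signal means less secretion.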
HepG2 tox = qHTS for Inhibitors of TGF-b: Cytotox Counterscreen; HepG2 CAGA-GFP viability, ATP luminescence, 18 h; Potency, µM (series often up to 46.1 µM), without a hit: top-dose activity change, negative = cytotoxicity, usual class: cytotoxic; 410,000 compounds, 0.76% hits; note: potency is the fitted concentration of half-maximal effect
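CellTiter-Glo luminescence gave cytotoxicity after 18 hours at 37 degrees C. The cells were HepG2 CAGA-GFP in 1% FBS DMEM, stimulated with 500 pg/mL TGF-beta after compound addition. %Activity was normalised to no-cell wells (complete cell-killing) and DMSO (no toxicity), and curves were fitted and classified.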
HT1080-NT tox = qHTS for induction of synthetic lethality in tumor cells producing 2HG: qHTS for the HT-1080-NT fibrosarcoma cell line. Potency, µM (highest dose often 46.1 µM), for inactives: at the top dose activity, negative = less viability, actives largely listed as cytotoxic. 360,000 compounds, 1.6% hits. HT-1080-NT fibrosarcoma viability, CellTiter-Glo ATP luminescence, 48 h;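 note: NT is the 2HG producing partner of a matched IDH1 knockdown line; potency is the fitted concentration of half-maximal effect; 0% = DMSO-treated cells and -100% = media-only wells without cells; nearly all actives have a fitted effect of over 55% in size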
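Viability of the 2HG-overproducing fibrosarcoma line after 48 hours of compound exposure at 37 degrees C was determined by luminescence with CellTiter-Glo, and concentration-effect curves were then fitted and categorized.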
Giardia killer = Small Molecules that selectively kill Giardia lamblia: qHTS; Giardia lamblia trophozoite viability; 340,000 compounds, 0.15% hits; activity change, % at 7.66 µM, hits read low; in the data active = activity change below about -80%; inconclusive = between about -30% and that limit;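 note: parasites exposed to compound for two days anaerobically before the ATP read; % is set by controls: 0 for no effect and ±100 for the full control effect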
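Each well holds 100 Giardia trophozoites and compound. After two days (48 hrs) at 37 deg C in anaerobic conditions, ATP is quantified by luminescence.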
Starred values were filed as active, the others as inactive; i = inactive; ? = inconclusive; · = no result given; [ ] = dose if it differs, or a comment. Only some compounds are listed: those with a hit (about 6.5% of all), similar ones and a draw of the others. Unless noted, calls come from the whole dose curve; as a rule, active = well fitted curve in the direction sought with a large enough effect; inconclusive = small, poorly fitted or top-dose-only effect, or another doubt; inactive = no such curve, though single readings can be large; an effect the other way counts as inactive or inconclusive.

SMILES | HT1080 IDH1KD tx | TGFb SMAD3 inh | IL1B secr inh | HepG2 tox | HT1080-NT tox | Giardia killer
COc1ccc(CCNc2nc(SCc3ccc(Cl)cc3)nc3ccccc23)cc1OC | · | 0% | · | -15% | · | ·
Cc1cc(C)n(-c2nc(N(c3ccccc3)c3ccccc3)nc(-n3nc(C)cc3C)n2)n1 | 2% | ? | -84* | 5% | 5% | 4
COc1ccc2nc(NC(=O)c3nc(S(=O)(=O)Cc4ccccc4F)ncc3Cl)sc2c1 | · | ? | · | -99% | · | ·
CC(C)N1C(=O)/C(=C/c2nc3ccccc3c(=O)n2-c2ccccc2)c2ccccc21 | ? | ? | -96* | -11% | -29% | 12
C[C@]12C=CC(=O)C=C1CC[C@@H]1C2=CC[C@]2(C)[C@@H](C(=O)CN3CCN(c4cc(N5CCCC5)nc(N5CCCC5)n4)CC3)CC[C@@H]12 | -25% | 2% | ? | 25µM* | -26% | -24
COc1ccc(-n2c(SCc3ccccn3)nc3c(c2=O)SCC3)cc1OC | 1% | -8% | 22 | 20µM* | -4% | -17
O=C(NCC(=O)N(Cc1ccc(F)cc1)C(C(=O)NCC1CCCO1)c1ccccc1)c1ccco1 (configuration not stated) | 0% | -20% | -4 | -13% | -2% | -12
O=C(N/N=C/c1cn(Cc2ccccc2)c2ccccc12)c1cccnc1 | -30% | 2.8µM* | -29 | -37% | -20% | ?
CC1(C)Cc2c(sc(NC(=O)c3ccc(S(=O)(=O)N4CCCCCC4)cc3)c2C(N)=O)C(C)(C)N1 | ? | 31% | i | -41% | -19% | -3
COc1ccc(Oc2nc(-c3ccccn3)nc3ccccc23)cc1 | ? | ? | -93* | -35% | ? | -8
C/C(=N\NC(=O)c1ccc(Cl)c(Cl)c1)c1ccccn1 | 1.8µM* | ? | -103* | -5% | ? | 1
NCCCCc1ccc2ccc3cccc4ccc1c2c34 | -21% | ? | -28 | -28% | ? | -3
COc1ccccc1OCC(=O)/C=C1/N(C)c2ccccc2C1(C)C | -27% | -1% | -9 | -2% | -19% | -6
Cc1ccc(Nc2nc3ccccc3s2)c(C)c1 | -22% | -31% | -62* | -14% | -10% | 0
Nc1c(Cl)cc2c(c1Br)Cc1ccccc1-2 | 5% | 30% | 16 | -5% | 0% | 1
Cc1cccc(C(=O)NCC(=O)OCc2cc(=O)n3ccsc3n2)c1 | 3% | -1% | 12 | 16% | 1% | -8
O=C(NCC1CCCO1)c1cc2ccccc2cc1O (configuration not stated) | 3% | 0% | 5 | -3% | -13% | -6
Cc1cccc(C(c2c(C)nn(-c3ccccc3)c2N)c2c(C)nn(-c3ccccc3)c2N)c1 | 1% | ? | -7 | 5% | -13% | 4
Cc1ccc2cc(CN(CCCO)S(=O)(=O)c3cccc4nsnc34)c(=O)[nH]c2c1C | -6% | -10% | 31 | -3% | -1% | 8

High-throughput results from PubChem BioAssay.
